This is an account of results in PubChem BioAssay.

A short description of assay [1]: binders of probe aFSTL3 on microarray, primary screen, stem cell growth factor project, biochemical, small-molecule microarray, fluorescence 635/667 (AID 1064).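 Also: measures binding of the biotinylated anti-FSTL3 antibody to printed compounds.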 To be noted: higher = more signal.
A short description of assay [2]: binders from COS7 lysate, DM2A8 probe, primary screen, torsin A project, cell lysate, small-molecule microarray, fluorescence 635/667 (AID 1065). To be noted: higher = more signal, COS7 lysate expressing mutant human TOR1A.
Assay [3] can be described thus: binders of probe aFGF2 on microarray, primary screen, stem cell growth factor project, biochemical, small-molecule microarray, fluorescence 635/667 (AID 1067).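 Also: measures binding of biotinylated aFGF2 protein to printed compounds on slides; z-score merges feature fluorescence and signal-to-noise across triplicate slides.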 The settings on record: higher = more signal.
Assay [4] in a line: binders of probe aFGF10 on microarray, primary screen, stem cell growth factor project, biochemical, small-molecule microarray, fluorescence 635/667 (AID 1071).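 Also: score merges 667 nm spot intensity and signal to noise from triplicate slides.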 To be noted: higher = more signal.
In assay [5] the target is Neurogenic locus notch homolog protein 2 (Homo sapiens) (UniProt Q04721). As to the kind of experiment: Notch2 binders on small-molecule microarrays, primary screen, biochemical, small-molecule microarray, 635 nm fluorescence, stem cell growth factors (AID 1073). To be noted: Notch2 binding, higher = more signal.
Neurogenic locus notch homolog protein 2 (Homo sapiens), sequence (Q04721 whole entry, looked up, canonical isoform): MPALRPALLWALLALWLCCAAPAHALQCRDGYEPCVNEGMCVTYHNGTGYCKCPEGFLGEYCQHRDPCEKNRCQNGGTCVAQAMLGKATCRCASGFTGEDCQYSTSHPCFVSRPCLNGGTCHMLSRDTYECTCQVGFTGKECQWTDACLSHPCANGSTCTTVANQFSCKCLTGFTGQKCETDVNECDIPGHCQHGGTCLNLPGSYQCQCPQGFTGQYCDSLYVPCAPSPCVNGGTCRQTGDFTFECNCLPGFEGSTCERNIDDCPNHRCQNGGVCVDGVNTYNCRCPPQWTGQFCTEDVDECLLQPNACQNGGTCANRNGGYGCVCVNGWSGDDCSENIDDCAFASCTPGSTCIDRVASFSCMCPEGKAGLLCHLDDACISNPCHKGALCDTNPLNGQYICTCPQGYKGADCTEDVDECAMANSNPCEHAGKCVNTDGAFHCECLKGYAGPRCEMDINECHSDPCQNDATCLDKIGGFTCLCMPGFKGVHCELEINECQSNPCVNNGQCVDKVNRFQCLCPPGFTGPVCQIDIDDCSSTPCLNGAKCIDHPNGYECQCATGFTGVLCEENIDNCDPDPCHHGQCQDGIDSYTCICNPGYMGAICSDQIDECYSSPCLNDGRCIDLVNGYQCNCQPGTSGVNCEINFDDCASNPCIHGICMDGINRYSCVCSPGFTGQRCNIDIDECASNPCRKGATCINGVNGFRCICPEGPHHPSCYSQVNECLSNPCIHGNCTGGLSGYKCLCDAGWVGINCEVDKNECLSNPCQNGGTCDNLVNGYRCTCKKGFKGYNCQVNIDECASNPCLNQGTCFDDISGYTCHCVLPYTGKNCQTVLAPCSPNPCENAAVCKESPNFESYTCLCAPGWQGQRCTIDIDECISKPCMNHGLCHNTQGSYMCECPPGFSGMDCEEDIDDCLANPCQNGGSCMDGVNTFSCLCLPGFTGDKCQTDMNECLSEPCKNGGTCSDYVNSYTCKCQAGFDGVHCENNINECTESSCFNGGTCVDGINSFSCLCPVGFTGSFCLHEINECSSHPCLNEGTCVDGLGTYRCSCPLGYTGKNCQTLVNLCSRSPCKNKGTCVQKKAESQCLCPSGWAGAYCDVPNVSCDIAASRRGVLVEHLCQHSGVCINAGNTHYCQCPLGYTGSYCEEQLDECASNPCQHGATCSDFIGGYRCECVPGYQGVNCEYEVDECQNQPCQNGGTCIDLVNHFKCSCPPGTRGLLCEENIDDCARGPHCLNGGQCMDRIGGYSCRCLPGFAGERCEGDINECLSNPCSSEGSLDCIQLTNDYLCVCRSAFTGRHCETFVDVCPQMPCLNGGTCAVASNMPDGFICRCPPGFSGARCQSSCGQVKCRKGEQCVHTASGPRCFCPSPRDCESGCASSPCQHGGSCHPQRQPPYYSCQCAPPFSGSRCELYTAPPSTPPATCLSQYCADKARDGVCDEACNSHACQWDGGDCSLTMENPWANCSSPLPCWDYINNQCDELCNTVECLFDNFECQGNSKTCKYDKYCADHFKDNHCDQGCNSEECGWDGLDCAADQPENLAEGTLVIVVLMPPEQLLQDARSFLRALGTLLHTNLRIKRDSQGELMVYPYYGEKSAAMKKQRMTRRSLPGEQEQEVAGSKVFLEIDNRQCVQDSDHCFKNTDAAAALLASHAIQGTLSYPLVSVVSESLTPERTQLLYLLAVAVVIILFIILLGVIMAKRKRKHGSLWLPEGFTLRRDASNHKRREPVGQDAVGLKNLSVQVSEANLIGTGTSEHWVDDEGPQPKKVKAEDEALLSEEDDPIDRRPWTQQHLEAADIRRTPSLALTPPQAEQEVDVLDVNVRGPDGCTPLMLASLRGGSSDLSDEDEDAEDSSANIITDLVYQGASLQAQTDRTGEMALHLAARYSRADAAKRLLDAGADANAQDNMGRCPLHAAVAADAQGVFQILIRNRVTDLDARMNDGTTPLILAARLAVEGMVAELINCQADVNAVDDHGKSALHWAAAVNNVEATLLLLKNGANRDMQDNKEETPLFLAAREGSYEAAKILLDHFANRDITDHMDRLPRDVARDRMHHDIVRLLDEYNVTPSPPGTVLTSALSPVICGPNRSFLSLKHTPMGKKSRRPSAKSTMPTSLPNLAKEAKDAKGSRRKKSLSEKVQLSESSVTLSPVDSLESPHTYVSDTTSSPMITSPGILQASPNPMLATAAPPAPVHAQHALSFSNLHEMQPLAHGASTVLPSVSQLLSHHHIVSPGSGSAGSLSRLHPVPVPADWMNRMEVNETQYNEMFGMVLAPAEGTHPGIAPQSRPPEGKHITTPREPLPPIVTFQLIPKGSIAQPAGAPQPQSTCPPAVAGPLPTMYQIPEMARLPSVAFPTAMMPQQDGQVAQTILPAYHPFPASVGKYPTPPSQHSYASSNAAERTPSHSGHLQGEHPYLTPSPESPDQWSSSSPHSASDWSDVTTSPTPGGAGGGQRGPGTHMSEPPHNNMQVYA
The target of assay [6] is Pro-neuregulin-1, membrane-bound isoform (Homo sapiens) (UniProt Q02297). In words: NRG1 binders on small-molecule microarrays, primary screen, psychiatric disease protein project, biochemical, small-molecule microarray, fluorescence 635/667 (AID 1075).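 Also: score combines 667 nm spot fluorescence with signal to noise.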 To be noted: NRG1 binding, 635 nm fluorescence, higher = more signal.
Pro-neuregulin-1, membrane-bound isoform (Homo sapiens), sequence (Q02297 whole entry, looked up, the tested form may be a part, canonical isoform): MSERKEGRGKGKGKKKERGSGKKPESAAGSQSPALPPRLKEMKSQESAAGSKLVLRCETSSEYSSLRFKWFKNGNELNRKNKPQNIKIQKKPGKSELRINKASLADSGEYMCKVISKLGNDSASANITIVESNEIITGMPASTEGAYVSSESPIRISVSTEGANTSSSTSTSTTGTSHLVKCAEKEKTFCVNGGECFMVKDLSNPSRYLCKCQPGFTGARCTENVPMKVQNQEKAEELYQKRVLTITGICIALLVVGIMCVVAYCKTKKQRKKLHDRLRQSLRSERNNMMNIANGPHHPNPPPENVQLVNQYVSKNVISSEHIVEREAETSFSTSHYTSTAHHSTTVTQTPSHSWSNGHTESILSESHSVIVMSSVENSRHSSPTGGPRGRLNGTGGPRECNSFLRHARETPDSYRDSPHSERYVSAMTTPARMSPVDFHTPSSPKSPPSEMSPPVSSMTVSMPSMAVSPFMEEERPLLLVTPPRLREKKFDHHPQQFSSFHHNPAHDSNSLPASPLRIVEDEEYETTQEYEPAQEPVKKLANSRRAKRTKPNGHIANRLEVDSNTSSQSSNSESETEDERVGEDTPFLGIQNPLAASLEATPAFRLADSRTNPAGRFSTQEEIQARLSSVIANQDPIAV
Assay [7] has as its system Neuregulin-1 EGF-like domain. As to the kind of experiment: binders of neuregulin-1 EGF-like domain, primary screen, biochemical, small-molecule microarray, 635 nm fluorescence (AID 1081).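 Also: binding of the protein to compounds printed on small-molecule microarray slides.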 To be noted: small-molecule microarray binding, higher = more signal.
The nature of assay [8]: FRG1 promoter luciferase signal modulators, primary screen, FRG1 inhibition for FSHD, cell-based, C2C12 myotubes, firefly/Renilla luciferase, luminescence (AID 1084). The settings on record: higher = more signal, called active from +8 up or from −8 down.
Assay [9] in a line: binders of probe aFST on microarray, primary screen, stem cell growth factor project, biochemical, small-molecule microarray, fluorescence 635/667 (AID 1086).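 Also: score merges 667 nm fluorescence with signal-to-noise of each printed compound spot.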 To be noted: higher = more signal.
Assay [10] is described as follows: binders of probe aHhip on microarray, primary screen, stem cell growth factor project, biochemical, small-molecule microarray, fluorescence 635/667 (AID 1087).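 Also: score merges spot fluorescence at 667nm with spot signal to noise ratio.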 The settings on record: higher = more signal.
Assay [11] has as its system PRMT1 (protein arginine N-methyltransferase 1). As to the kind of experiment: PRMT1 binders on small-molecule microarrays, primary screen, biochemical, small-molecule microarray, 635 nm fluorescence (AID 1088).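 Also: binding of Prmt1 protein to compounds spotted on small-molecule microarray slides.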 The settings on record: small-molecule microarray binding, higher = more signal.
Assay [12] can be described thus: yeast growth modulation, basal conditions, primary screen, YJM789 clinical isolate, OD600, 24 h (AID 1089).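 Also: growth of clinical yeast isolate S. cerevisiae YJM 789 seeded 1000 cells per well; test concentration not given here.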 The settings on record: S. cerevisiae YJM789 growth, higher = more signal, called active from +8 up or from −8 down.
Assay [13] in a line: fission yeast growth modulation, primary screen, strain 972, OD600, 24 h, no modulator (AID 1090).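 Also: basal condition with compound alone and no growth modifier present; test concentration not given here.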 The settings on record: S. pombe 972 growth, higher = more signal, called active from +8 up or from −8 down.
Assay [14] can be described thus: S. cerevisiae growth modulation with rapamycin, primary screen, strain BY4716, OD600, 96 h (AID 1091). Also: test concentration not given here. To be noted: higher = more signal, called active from +8 up or from −8 down.
Assay [15] has as its target Torsin-1A-interacting protein 2 (Homo sapiens) (UniProt Q8NFQ8). As to the kind of experiment: LULL1 binders on small-molecule microarray, primary screen, cell lysate, human LULL1 lysate, 635/667 nm fluorescence (AID 1092).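 Also: probe is lysate of COS7 cells overexpressing human LULL1; score merges per-feature 667 nm fluorescence with signal-to-noise.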 The settings on record: hLULL1 lysate binding, 635 nm fluorescence, higher = more signal.
Assay [16] can be described thus: E. coli growth modulation, two-sided OD650, primary screen, E. coli filamentation project, strain DRC41, 24 h (AID 1093).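 Also: MC1000 strain lacking acrAB efflux and sulA so SOS filamentation is blocked; test concentration not given here.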 The settings on record: OD650, 24 h, higher = more signal, called active from +8 up or from −8 down.
Assay [17] can be described thus: small-molecule microarray binders of probe aLefty2, primary screen, biochemical, biotinylated probe, 635/667 nm fluorescence (AID 1094).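 Also: score merges spot fluorescence near 667 nm with spot signal-to-noise ratio.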 To be noted: higher = more signal.
The test system of assay [18] is Noggin (protein binding on small-molecule microarray). In words: Noggin binders on small-molecule microarray, primary screen, biochemical, 635/667 nm fluorescence (AID 1095).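 Also: score merges 667 nm feature fluorescence with signal to noise over triplicate slides.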 To be noted: 635 nm fluorescence, higher = more signal.
Assay [19] deals with Neurogenic locus notch homolog protein 3 (Homo sapiens) (UniProt Q9UM47). As to the kind of experiment: NOTCH3 binders on small-molecule microarray, primary screen, biochemical, 635/667 nm fluorescence (AID 1096). To be noted: NOTCH3 binding, 635 nm fluorescence, higher = more signal.
Assay [20] can be described thus: small-molecule microarray binders of probe aEGFR, primary screen, biochemical, biotinylated probe, 635/667 nm fluorescence (AID 1097).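 Also: probe is a biotinylated anti-EGFR antibody binding compounds printed on slides; score combines fluorescence near 667 nm and signal to noise of each spot.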 To be noted: higher = more signal.

Activity calls are given as the source filed them.

Torsin-1A-interacting protein 2 (Homo sapiens), sequence (Q8NFQ8 whole entry, looked up): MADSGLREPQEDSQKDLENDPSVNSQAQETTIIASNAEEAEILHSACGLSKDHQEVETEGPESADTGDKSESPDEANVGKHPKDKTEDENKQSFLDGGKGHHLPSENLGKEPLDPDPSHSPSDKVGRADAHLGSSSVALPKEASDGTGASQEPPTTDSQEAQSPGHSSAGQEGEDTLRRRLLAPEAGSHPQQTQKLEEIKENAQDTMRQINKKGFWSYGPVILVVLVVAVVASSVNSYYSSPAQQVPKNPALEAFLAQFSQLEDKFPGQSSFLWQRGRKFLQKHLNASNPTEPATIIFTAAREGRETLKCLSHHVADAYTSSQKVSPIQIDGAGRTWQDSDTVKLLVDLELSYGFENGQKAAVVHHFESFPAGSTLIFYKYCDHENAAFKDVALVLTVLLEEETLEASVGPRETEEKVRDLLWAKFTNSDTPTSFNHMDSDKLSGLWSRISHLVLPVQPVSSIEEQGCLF

`[N-]=[N+]=Nc1ccccc1C[C@]1(C(=O)NCCN2CCOCC2)N=C(c2ccc(OCCCO)cc2)O[C@H]1c1ccccc1N=[N+]=[N-]`: the composite z-score in [1] was -0.195; in assay [2] it was -0.354; in [3] it was 0.125; in assay [4] it was 0.763; in [5], 1.64; in [6], 1.59. Besides, the composite z-score in assay [7] turned out to be 1.33; in assay [9], 0.839; in assay [10], 0.113; in [11], 1.55; in assay [15], 3.37; in [17] it was 0.491. Further, the composite z-score came out at 0.708 in assay [18], 1.03 in [19] and 0.542 in assay [20]. Besides, the z-score in assay [8] was -0.344 (inactive); in assay [12], -2.65 (inactive); in assay [13], -4.92 (inactive); in assay [14] it was -0.821 (inactive); in assay [16], 0.683 (inactive).
Consider `CC1(C)[C@@H]2CC(C(O)C3C=CC4C(=O)N(c5ccccc5)C(=O)C4N3Nc3ccccc3F)=C[C@@H]1C2` (stereo not given in full), for which the composite z-score in assay [1] was -0.168; in assay [2] it was 0.159; in assay [3] it was -0.0092; in assay [4] it was 1.03; in assay [5], 1.54; in assay [6], 1.28. Besides, the composite z-score in assay [7] is 1.14; in assay [9], 0.955; in assay [10], -0.228; in assay [11], 1.53; in [15] it was 3.19; in assay [17], 0.155. Also, the composite z-score in assay [18] stood at 0.791; in [19], 1.06; in [20], 0.0066. Moreover, the z-score was -3.65 (inactive) in assay [8]; -0.601 (inactive) in assay [12]; 0.5 (inactive) in [13]; -0.382 (inactive) in assay [14]; -0.117 (inactive) in assay [16].
Turning to `CC(C)N1CC=CC23O[C@@H]4C=CCOC(=O)[C@@H]4[C@H]2C(=O)N(CCCCCCO)[C@@H]3C1=O` (stereo not given in full), the composite z-score in assay [1] is -0.895; in assay [2], -0.775; in assay [3] it was -0.237; in [4], 1.07; in assay [5] it was -0.697; in assay [6], -0.126. Further, the composite z-score in assay [7] is 1.47; in assay [9], -0.588; in [10], -0.949; in assay [11], 0.0483; in assay [15], 3.29; in [17] it was -0.315. Besides, the composite z-score was -0.627 in [18], -0.478 in assay [19] and -0.2 in assay [20]. Also, the z-score in [8] is 0.213 (inactive); in assay [12], -0.976 (inactive); in assay [13], -0.174 (inactive); in assay [14], -1.41 (inactive); in assay [16], 0.76 (inactive).
For the molecule `Cc1cc(C)c(C(O)C2C=CC3C(=O)N(c4ccccc4)C(=O)C3N2Nc2ccccc2)c(C)c1` (stereo not given), the composite z-score in assay [1] was found to be 0.175; in [2], 0.668; in assay [3] it was 0.216; in assay [4], 1.08; in [5] it was 1.56; in assay [6], 1.99. The composite z-score in [7] was 1.22; in [9] it was 1.25; in [10], -0.189; in assay [11] it was 1.56; in [15] it was 3.47; in assay [17] it was 0.506. Further, the composite z-score in assay [18] worked out at 0.0982; in [19], 1.05; in [20] it was 0.178. Besides, the z-score in assay [8] was 0.423 (inactive); in assay [12] it was 0.839 (inactive); in [13], 0.483 (inactive); in assay [14] it was 0.0441 (inactive); in assay [16] it was -1.02 (inactive).
As to `COCCCNC(=O)[C@@]1(Cc2ccccc2I)c2ccccc2C(=O)N(Cc2ccccc2Cl)[C@H]1c1ccc(CO)cc1`, the composite z-score in assay [1] was -0.196; in assay [2], 0.229; in assay [3] it was -0.0686; in assay [4] it was 0.293; in assay [5], 0.153; in assay [6], 1.3. In addition, the composite z-score in assay [7] is 1.13; in assay [9] it was -0.211; in assay [10], -0.156; in assay [11], 0.34; in [15], 2.37; in assay [17], 0.0842. The composite z-score was 0.323 in [18], 0.344 in [19] and -0.0429 in [20]. The z-score is -1.21 (inactive) in [8]; -2.1 (inactive) in assay [12]; -0.477 (inactive) in [13]; -0.905 (inactive) in assay [14]; -0.162 (inactive) in assay [16].
